Assay results from PubChem BioAssay (NCATS).
Results filed as inconclusive are left out. Entries that show only a call come without a potency. Calls of active or inactive are those of the source. The call rests on the fitted dose curve; in most records, active means well fitted inhibition curve with a large enough effect; inconclusive means small, poorly fitted or top-dose-only effect; inactive means flat fitted curve, though single readings scatter.

System: DIV30
Assay: qHTS profiling for inhibitors of Plasmodium falciparum proliferation (AID 504749); further: nearly all actives have a fitted effect of over 60% in size
Details: P. falciparum in erythrocytes, SYBR Green DNA, 72 h; series mostly up to 28.7 µM
In short: (§1)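 Each compound contacts P. falciparum-infected red blood cells for 72 h at 37 C; lysis buffer (Tris, EDTA, saponin, Triton X, SYBR Green I) is added and fluorescence measured next morning; values normalized to controls.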
Potency means the concentration at half of the fitted maximal effect.

| SMILES | Potency |
| --- | --- |
| CCC(CC)(CC(=O)Nc1cccc(/C=C/c2nc(C3CCC3)cs2)c1)C(=O)O | inactive |
| COc1cc(O)c(C(=O)c2ccccc2)cc1S(=O)(=O)O | inactive |
| C#C[C@]1(OC(C)=O)CC[C@H]2[C@@H]3CCC4=C/C(=N/O)CC[C@@H]4[C@H]3CC[C@@]21CC | inactive |
| CCOC(=O)Nc1ccc2c(c1)N(C(=O)CCN1CCOCC1)c1ccccc1S2 | inactive |
| Cc1cc2c(OCC(CNC(C)(C)C)OC(=O)c3ccccc3)cccc2[nH]1 (configuration not stated) | inactive |
| CCc1ccc(C(=O)C(C)CN2CCCCC2)cc1 (configuration not stated) | inactive |
| CCC(C(=O)OCCOCCN(CC)CC)c1ccccc1 (configuration not stated) | inactive |
| CC(=O)NCCCCCC(=O)O | inactive |
| CCOc1ccccc1OCCN[C@H](C)Cc1ccc(OC)c(S(N)(=O)=O)c1 | inactive |
| CCN(CC)CCOC(=O)C1(c2ccccc2)CCCC1 | inactive |
| NC(=O)C1(N2CCCCC2)CCN(CCCC(=O)c2ccc(F)cc2)CC1 | inactive |
| CC(=O)O[C@H]1C[C@@H]2CC[C@@H]3[C@H](CC[C@@]4(C)[C@H]3C[C@H]([N+]3(C)CCCCC3)[C@@H]4OC(C)=O)[C@@]2(C)C[C@@H]1N1CCCCC1 | inactive |
| CC[N+](C)(CC)CCOC(=O)C(O)(c1ccccc1)C1CCCCC1 (configuration not stated) | inactive |
| COc1cc([C@H]2Oc3cc([C@H]4Oc5cc(O)cc(O)c5C(=O)[C@@H]4O)ccc3O[C@@H]2CO)ccc1O | 19 µM (active) |
| CCNC(=O)NCc1cccc(Cl)c1 | inactive |
| Cc1ccc2c(Br)cc(Br)c(O)c2n1 | 16.9 µM (active) |
| O=[N+]([O-])c1cccc(S(=O)(=O)NCCNS(=O)(=O)c2cccc([N+](=O)[O-])c2)c1 | inactive |
| CC(C)[N+](C)(C)CC(O)COc1cccc2ccccc12 (configuration not stated) | inactive |
| C[N+]1(C)CCC(=C(c2ccccc2)c2ccccc2)CC1 | inactive |
| OC[C@H]1O[C@@H]2O[C@H]3[C@H](O)[C@@H](O)[C@@H](O[C@H]4[C@H](O)[C@@H](O)[C@@H](O[C@H]5[C@H](O)[C@@H](O)[C@@H](O[C@H]6[C@H](O)[C@@H](O)[C@@H](O[C@H]7[C@H](O)[C@@H](O)[C@@H](O[C@H]8[C@H](O)[C@@H](O)[C@@H](O[C@H]1[C@H](O)[C@H]2O)O[C@@H]8CO)O[C@@H]7CO)O[C@@H]6CO)O[C@@H]5CO)O[C@@H]4CO)O[C@@H]3CO | inactive |
| COC(=O)C(c1ccccc1Cl)N1CCc2sccc2C1 (configuration not stated) | inactive |
| CCCCCCCCCCCCOCCOCCOCCOCCOCCOCCOCCOCCOCCO | inactive |
| CN1CCN(C2=Nc3cc(F)ccc3Cc3ccccc32)CC1 | inactive |

System: Dd2
Assay: as above
Details: P. falciparum in erythrocytes, SYBR Green DNA, 72 h; series mostly up to 28.7 µM
In short: as §1

| SMILES | Potency |
| --- | --- |
| O=C(CN1CCN(Cc2ccc3c(c2)OCO3)CC1)N1c2ccccc2Sc2ccccc21 | 11.2 µM (active) |
| CCC(CC)(CC(=O)Nc1cccc(/C=C/c2nc(C3CCC3)cs2)c1)C(=O)O | inactive |
| COc1cc(O)c(C(=O)c2ccccc2)cc1S(=O)(=O)O | inactive |
| C#C[C@]1(OC(C)=O)CC[C@H]2[C@@H]3CCC4=C/C(=N/O)CC[C@@H]4[C@H]3CC[C@@]21CC | inactive |
| CN1CCC(OC(c2ccccc2)c2ccccc2)CC1 | 3.98 µM (active) |
| Cc1cccc(C)c1NC(=O)CN1CCCCCC1 | inactive |
| CCOC(=O)Nc1ccc2c(c1)N(C(=O)CCN1CCOCC1)c1ccccc1S2 | inactive |
| Cc1cc2c(OCC(CNC(C)(C)C)OC(=O)c3ccccc3)cccc2[nH]1 (configuration not stated) | 3.98 µM (active) |
| CCc1ccc(C(=O)C(C)CN2CCCCC2)cc1 (configuration not stated) | inactive |
| CN(C)CCN1C(=O)c2ccccc2N(C)c2ccccc21 | 11.2 µM (active) |
| Oc1ccc(Cl)cc1Cc1cc(Cl)ccc1O | inactive |
| CC(=O)NCCCCCC(=O)O | inactive |
| CCOc1ccccc1OCCN[C@H](C)Cc1ccc(OC)c(S(N)(=O)=O)c1 | inactive |
| CCN(CC)CCOC(=O)C1(c2ccccc2)CCCC1 | 8.91 µM (active) |
| CN(C)CCOC(c1ccc(Cl)cc1)c1ccccn1 (configuration not stated) | 4.47 µM (active) |
| Cc1ncc(CO)c(C=O)c1O | inactive |
| COc1cc([C@H]2Oc3cc([C@H]4Oc5cc(O)cc(O)c5C(=O)[C@@H]4O)ccc3O[C@@H]2CO)ccc1O | inactive |
| COc1ccc(C(=O)c2ccccc2O)c(O)c1 | inactive |
| CCNC(=O)NCc1cccc(Cl)c1 | inactive |
| Cc1ccc2c(Br)cc(Br)c(O)c2n1 | 11.2 µM (active) |
| O=C(O)CCc1nc2ccccc2[nH]1 | 0.0007 µM (active) |
| O=[N+]([O-])c1cccc(S(=O)(=O)NCCNS(=O)(=O)c2cccc([N+](=O)[O-])c2)c1 | inactive |
| C[N+]1(C)CCC(=C(c2ccccc2)c2ccccc2)CC1 | inactive |
| NCc1ccccc1Sc1ccccc1CO | 10 µM (active) |
| OC[C@H]1O[C@@H]2O[C@H]3[C@H](O)[C@@H](O)[C@@H](O[C@H]4[C@H](O)[C@@H](O)[C@@H](O[C@H]5[C@H](O)[C@@H](O)[C@@H](O[C@H]6[C@H](O)[C@@H](O)[C@@H](O[C@H]7[C@H](O)[C@@H](O)[C@@H](O[C@H]8[C@H](O)[C@@H](O)[C@@H](O[C@H]1[C@H](O)[C@H]2O)O[C@@H]8CO)O[C@@H]7CO)O[C@@H]6CO)O[C@@H]5CO)O[C@@H]4CO)O[C@@H]3CO | inactive |
| COC(=O)C(c1ccccc1Cl)N1CCc2sccc2C1 (configuration not stated) | inactive |
| CCCCCCCCCCCCOCCOCCOCCOCCOCCOCCOCCOCCOCCO | 12.6 µM (active) |
| CC(C)=CCOc1ccc(/C=C/C(=O)c2ccc(OCC=C(C)C)cc2OCC(=O)O)cc1 | inactive |
| CN1CCN(C2=Nc3cc(F)ccc3Cc3ccccc32)CC1 | 14.1 µM (active) |
